Compound activity: PubChem BioAssay, National Center for Advancing Translational Sciences (NCATS)
This is a sample that favours compounds with a hit; in the whole collection about 7.9% have one here.
KB-3-1 tox: kills parental KB-3-1 adenocarcinoma cells; KB-3-1 viability, CellTiter-Glo ATP luminescence, 72 h; Potency, µM (titrated, usually from 46.1 µM), usual class: cytotoxic; hit rate 1.4% among 400,000; further: on the % scale 0 is the no-effect control and ±100 the full control effect; nearly all actives have a fitted effect of over 60% in size
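Multi-concentration cytotoxicity screen in KB-3-1 cells grown in DMEM lacking phenol red with 10% FBS. After 72 h at 37 °C with compound, ATP-dependent luminescence was recorded.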
KB-V1 cytotox: KB-V1 MDR subline cytotoxicity; hit rate 3.4% among 400,000; KB-V1 MDR cells viability, CellTiter-Glo, 72 h; Potency, µM (doses to about 46.1 µM), usual class: cytotoxic; AID 1347076; further: on the % scale 0 is the no-effect control and ±100 the full control effect; nearly all actives have a fitted effect of over 60% in size
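Drug-selected KB-V1 cells, grown in DMEM lacking phenol red with 10% FBS, receive compound titrations; after three days at 37 degrees C, surviving cell ATP is quantified by CellTiter-Glo luminescence and responses normalized and curve-fitted.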
HT1080 IDH1KD tx: toxicity to HT-1080 IDH1 knockdown cells (counter line); AID 686971; Potency, µM (titrated, usually from 46.1 µM), inactives show at the top dose activity, negative = toxicity, usual class: cytotoxic; hit rate 2% among 360,000; HT-1080 IDH1 knockdown viability, ATP luminescence, 48 h;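 further: 0% = DMSO wells and -100% = cell-free medium wells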
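Luminescent ATP read-out (CellTiter-Glo, 10 min at room temperature) after 48 h compound exposure at 37 °C gave viability of IDH1-knockdown HT-1080 cells. Activity was normalised to DMSO and cell-free wells, then fitted as concentration-response curves.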
HT1080-NT tox: kills 2HG-producing HT-1080-NT fibrosarcoma cells | HT-1080-NT fibrosarcoma viability, CellTiter-Glo ATP luminescence, 48 h | Potency, µM (doses to about 46.1 µM), for the others: at the highest dose activity, negative = less viability, hits mostly cytotoxic | hit rate 1.6% among 360,000;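 further: NT is the 2HG producing partner of a matched IDH1 knockdown line; 0% = DMSO-treated cells and -100% = media-only wells without cells; nearly all actives have a fitted effect of over 55% in size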
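HT-1080-NT; 750 cells/well; 5% FBS RPMI; 48 h compound, 37 degrees C; CellTiter-Glo luminescence; curve fitting and curve-class assignment.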
SW480 rerep: DNA re-replication induction in SW480 cells; SW480 DNA re-replication, Hoechst DNA content imaging, 48 h; Potency, µM (highest dose often 46.1 µM), for inactives: at the highest dose re-replication activation, actives largely listed as activators; hit rate 1.8% among 340,000; AID 624297; further: % of control where 0% means no effect; nearly all actives have a fitted effect of over 55% in size
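Cells (250 per well) received 23 nL compound or DMSO by pin tool and were kept 48 hr at 37 C, 5% CO2. Nuclei were then stained with Hoechst for 40 min and scanned for DNA content.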
MCF10A rerep: DNA re-replication induction in MCF 10a cells. MCF 10A DNA re-replication, Hoechst nuclear intensity, 48 h. Potency, µM (doses to about 46.1 µM), for the others: at the top dose activity, positive = re-replication, usual class: activators. hit rate 2.9% among 350,000; further: % of control where 0% means no effect; nearly all actives have a fitted effect of over 50% in size
An asterisk follows results filed as active; i = inactive; ? = inconclusive; . = no result given; [ ] = remark or other dose. The call rests on the fitted dose curve; in most records, active means well fitted curve in the direction sought with a large enough effect; inconclusive means small, poorly fitted or top-dose-only effect, or another doubt; inactive means no such curve, though single readings can be large; an effect the other way counts as inactive or inconclusive. Potency means the concentration at half of the fitted maximal effect.

SMILES | KB-3-1 tox | KB-V1 cytotox | HT1080 IDH1KD tx | HT1080-NT tox | SW480 rerep | MCF10A rerep
CCC(Sc1nc2cc(OC)c(OC)cc2c(=O)n1Cc1ccco1)C(=O)NCCOC (stereo unspecified) | i | i | -14% | 0% | -13% | 0%
Cn1c(CC(=O)Nc2ccc(F)cc2)nnc1SCC(=O)Nc1nncs1 | i | ? | 3% | 19% | -10% | 21%
Cc1cccc(NC(=O)CSc2nnc([C@@H]3CCCN3C(=O)OC(C)(C)C)o2)c1C | 21µM* | ? | 7% | 7% | 1% | 5%
CCOC(=O)N1CC=C2C(C#N)=C(N)C(C#N)(C#N)[C@H](c3cccs3)C2C1 (stereo partly specified) | i | 9.2µM* | ? | ? | 4% | 13%
CN(c1ccccc1)S(=O)(=O)c1ccc(C(=O)Nc2nnc(-c3ccco3)o2)cc1 | ? | ? | ? | -15% | 21µM* | 3%
COc1ccc(-c2ccccc2)cc1NCc1ccc(OC)c(OC)c1 | i | 16µM* | 7% | 10% | -7% | 11%
O=S1(=O)C=CC(Nc2cccc(Cl)c2)C1 (stereo unspecified) | i | i | ? | 10µM* | 28% | 9%
O=C(NCCN1CCC(n2c(=O)[nH]c3ccccc32)CC1)c1ccc(C(F)(F)F)cc1C(F)(F)F | ? | 12µM* | 0% | -4% | . | .
NC(CCc1ccccc1)c1csc(Nc2ccc(C(=O)c3ccccc3)cc2)n1 (stereo unspecified) | ? | i | ? | ? | . | .
COCCNC(=O)C1(C)Cc2c(-c3ccc4c(c3)OCO4)ccnc2O1 (stereo unspecified) | ? | i | 18µM* | ? | . | .
O=c1oc2ccccc2c(Nc2cccc(O)c2)c1[N+](=O)[O-] | i | i | -12% | -23% | -4% | 18µM*
Cc1ccccc1-n1nc2c(c1NC(=O)c1c(-c3ccccc3Cl)noc1C)CS(=O)(=O)C2 | i | 8.2µM* | 10% | -3% | -1% | 2%
CCOC(=O)c1ccc(NC(=O)NCCN2CCCCC2)cc1 | 16µM* | i | -2% | 7% | -4% | ?
O=C(O)c1cccc(S(=O)(=O)Nc2ccccc2Oc2ccccc2)c1 | i | i | 7% | 10% | . | .
COc1ccc(-c2cc(-c3ccccc3)nc(SCC(=O)Nc3ncc(C)s3)c2C#N)cc1 | i | 9.2µM* | 0% | 2% | 9% | 23%
CO/N=C/c1ccc(OC)c(Oc2nc(OC)cc(OC)n2)c1 | 18µM* | i | ? | ? | 18µM* | 16µM*
COc1ccc(CNC(=O)C(=O)Nc2ccc(OC)cc2OC)cc1 | ? | i | . | . | . | .
CCCCCOc1ccc(CSc2n[nH]c(C)n2)cc1 | i | i | -53% | -24% | -4% | 23%
CCN(CC)S(=O)(=O)c1cccc(C(=O)OCC(=O)C23CC4CC(CC(C4)C2)C3)c1 | ? | 15µM* | 1% | 2% | 6% | 15%
COc1ccc(OC)c(-n2nnnc2SCC(=O)NCCc2ccccc2)c1 | i | ? | 9% | 7% | 7.3µM* | 5.8µM*
Cc1cccc(C)c1NC(=O)CN1CCN(C(=O)CNC(=O)c2ccc(-c3ccccc3)cc2)CC1 | ? | 18µM* | ? | 2% | . | .
O=[N+]([O-])c1cc2no[n+]([O-])c2cc1N1CCCCC1 | ? | i | -2% | 12% | 6.5µM* | 3.3µM*
CC1CC(C)CN(C(=O)COC(=O)c2ccc3c(c2)OCO3)C1 (stereo unspecified) | i | i | 0% | 2% | -2% | 2%
C=C1CC[C@@H]2[C@](C)(CO)[C@H](O)CC[C@@]2(C)[C@@H]1C/C=C1/C(=O)OCC1O (stereo partly specified) | i | i | ? | ? | ? | ?
CCCCNc1c(-c2ccc(-c3ccc(C(C)=O)cc3)c(OC)c2)nc2cnccn12 | i | i | ? | ? | 23µM* | 21µM*
SMILES | KB-3-1 tox | KB-V1 cytotox | HT1080 IDH1KD tx | HT1080-NT tox | SW480 rerep | MCF10A rerep
CCOC(=O)CC(NS(=O)(=O)c1cc(-c2cc(C)no2)ccc1C)c1ccc(C)cc1 (stereo unspecified) | i | i | . | . | . | .
N#C/C(=C\c1ccc(Sc2ccccc2)o1)c1nc2ccccc2[nH]1 | i | i | -27% | -14% | 5% | 9%
ClCCn1cnc2c(SCc3ccccc3Cl)ncnc21 | ? | ? | ? | -21% | 8% | 9%
COc1ccc(NC(=O)CSc2nnc(-c3cccs3)n2-c2ccccc2)cc1 | i | i | ? | 23µM* | ? | ?
CN1CCN(c2nc3c(c(=O)[nH]c(=O)n3C)n2CCSc2nnnn2-c2ccccc2)CC1 | i | i | 1% | 1% | 5% | -1%
CCC/C(C)=N/NC(=O)c1ccccc1O | i | i | 10% | -3% | 16% | 4%
CCc1ccc2[nH]c3nc(SCC(=O)NNC(=O)c4ccc(C(C)(C)C)cc4)nnc3c2c1 | ? | i | -4% | 5% | 5.8µM* | 2.3µM*
CCN1CCN(c2ccc(S(=O)(=O)N3CCCCC3)cc2NC(=O)c2ccc(C)c(C)c2)CC1 | i | i | -21% | -28% | 1% | 0%
COCCCn1c(=N)c(C(=O)NC2CCCC2)cc2c(=O)n3cccc(C)c3nc21 | i | i | . | . | . | .
COCCn1c(C)cc(C(=O)CSc2nc(C)nc3sc4c(c23)CCC4)c1C | ? | 2.6µM* | -27% | -6% | 7% | ?
COc1ccc(OC)c(S(=O)(=O)N2CCN(C(=O)c3cc(C4CC4)nn3-c3ccccc3)CC2)c1 | i | i | -1% | 3%[9.24 µM] | -13% | 13%
CCOC(=O)N1CCN(C(=O)C[C@@H]2C[C@@]3(C(=O)OCC)CCC=C3N(Cc3ccc(Cl)cc3Cl)C2=O)CC1 | i | 10µM* | ? | -17% | . | .
COc1cc(C(=O)N2CCN(c3ccc(C)cc3C)CC2)cc(OC)c1OC | 2.3µM* | ? | 5.8µM* | 4.6µM* | 6.5µM* | 18µM*
O=C(C[C@H]1C[C@H](C(=O)N2CCCCC2)[C@@]2(CCc3ccccc3)c3[nH]c4ccc(Cl)cc4c3CCN2C1=O)NCc1ccco1 | i | i | 4% | 4% | 6% | ?
O=C(CCl)Nc1ccc(S(=O)(=O)Nc2nccs2)cc1 | ? | ? | 13µM* | ? | ? | ?
CNC(=S)Nc1ccc(-c2nc3ccc(C)cc3s2)cc1 | i | i | 2% | ? | ? | 22µM*
O=C(Nc1cc([N+](=O)[O-])ccc1Cl)C(Sc1ccccc1)c1ccccc1 (stereo unspecified) | i | 15µM* | -9% | -9% | -3% | -5%
O=C(C1CCC(Cn2c(=O)c3sccc3n(Cc3ccccc3F)c2=O)CC1)N1CCOCC1 (stereo unspecified) | i | i | . | . | . | .
CN(C)c1ccc(CN2CCC(C(=O)NC(c3ccc(F)cc3)c3ccc4ccccc4n3)CC2)cc1 (stereo unspecified) | ? | i | ? | 15µM* | . | .
Brc1ccccc1C1CC(c2ccccc2)=Nc2ccccc2N1 (stereo unspecified) | i | i | -25% | -22% | ? | 23µM*
O=[N+]([O-])c1cc(CN2CCCC2)ccc1Sc1ccc(Cl)cc1 | ? | ? | ? | -26% | 6% | 10µM*
O=C(NN=C1CCCC1)c1[nH]c2ccc(Cl)cc2c1-c1ccccc1 | i | ? | 12µM* | ? | ? | 2.9µM*
